This note sets out measurements from a collection of fitness landscapes (doi:10.1126/science.1257360).

B1: PhoQ; a variant is named by its letters at X, in order, P23837 (parent)
chain: MKKLLRLFFPLSLRVRFLLATAAVVLVLSLAYGMVALIGYSVSFDKTTFRLLRGESNLFYTLAKWENNKLHVELPENIDKQSPTMTLIYDENGQLLWAQRDVPWLMKMIQPDWLKSNGFHEIEADVNDTSLLLSGDHSIQQQLQEVREDDDDAEMTHSVAVNVYPATSRMPKLTIVVVDTIPVELKSSYMVWSWFIYVLSANLLLVIPLLWVAAWWSLRPIEALAKEVRELEEHNRELLNPATTRELTSLVRNLNRLLKSERERYDKYRTTLTDLTHSLKTPLXXLQXXLRSLRSEKMSVSDAEPVMLEQISRISQQIGYYLHRASMRGGTLLSRELHPVAPLLDNLTSALNKVYQRKGVNISLDISPEISFVGEQNDFVEVMGNVLDNACKYCLEFVEISARQTDEHLYIVVEDDGPGIPLSKREVIFDRGQRVDTLRPGQGVGLAVAREITEQYEGKIVAGESMLGGARMEVIFGRQHSAPKDE

Whole data set: some 140,000 sequences, median “enrichment ratio after two sorts for PhoP signalling” near 0, cut for the highest 2% near 11. For the sample, the highest values were picked, then their nearest neighbours and some sequences at random.

The assay covers variants of B1. Kind of assay: enrichment ratio after two sorts for PhoP signalling (ratio (wild type AVST 3.29)); higher = more functional. The conditions noted are these: with PhoP (E. coli).
For the variant YDYH, the enrichment ratio was at most 0.25.

Take SRDH: the enrichment ratio was at most 0.25. For TGMF the value was 9.36; for FPKH, at most 0.25. The value for PMKR was at most 0.25; that for KGCL was at most 0.25; that for DMWF was at most 0.25. As to SAVH, the enrichment ratio turned out to be 7.41.

As to DYTW, the enrichment ratio was at most 0.25. For SQLS the value was 7.34. With SLLQ, the enrichment ratio was 7.5. For STLQ the value was 18.3. The value for SQLA was 11.7; that for SPLQ was at most 0.25.

As for SELQ, the enrichment ratio was found to be 27.9. As to SSLQ, the enrichment ratio came to 14.5. On to SFLQ, for which the enrichment ratio is 2.41.

Take SQLT: the enrichment ratio stood at 11. For SRLQ the value was 0.442; for KYLQ, at most 0.25. The value for SYLQ was 2.49; that for SFQN was at most 0.25. The value for PRSD was at most 0.25.

On to SGLQ, for which the enrichment ratio came to 16.6. For RGLQ the value was at most 0.25; for SGLR, at most 0.25; for TDLQ, 18.8. For the variant LTLQ, the enrichment ratio amounted to 2.15. As to KDLQ, the enrichment ratio was at most 0.25. The value for HQEY was at most 0.25; that for FHKA was at most 0.25. The value for RKDF was at most 0.25; that for TFCG was 5.19. For GSLA the value was 6.7; for GSLS, 11.8; for GSLT, 9.31. Consider GSDN, for which the enrichment ratio was at most 0.25.

Turning to GSLI, the enrichment ratio came out at 15.5.

As for GSDK, the enrichment ratio was at most 0.25. As to AIWD, the enrichment ratio is at most 0.25.

For the variant LESL, the enrichment ratio was at most 0.25.

Take MFLM: the enrichment ratio is at most 0.25. The value for NELM was at most 0.25; that for QELM was at most 0.25. For TELM the value was 13.8; for MKLM, 7.36; for MELM, 17.7.

Consider RAGW, for which the enrichment ratio is at most 0.25. The value for SSNF was 1.62. For MSLS the value was 5.72; for MSMV, 12.7; for MSNL, at most 0.25. The value for MSWV was 10.2; that for MSLV was 14.7.

As for MSMI, the enrichment ratio was determined as 23.5.

Turning to MSML, the enrichment ratio was 14.3. Regarding MSHK, the enrichment ratio is at most 0.25.

For MSMS, the enrichment ratio was at most 0.25.

As for MSMD, the enrichment ratio was at most 0.25. Consider MSMG, for which the enrichment ratio stood at 2.86. The value for DWAP was at most 0.25; that for DRKM was at most 0.25; that for HNAE was at most 0.25. For LMAI the value was at most 0.25.

For EHKQ, the enrichment ratio was at most 0.25. For REPP the value was at most 0.25. For MSLE the value was 3.24; for WIWQ, at most 0.25. The value for QFWQ was at most 0.25. Take KSWQ: the enrichment ratio was at most 0.25. The value for QDWQ was at most 0.25; that for MLWQ was at most 0.25; that for QIWQ was 34.4. The value for MFWQ was at most 0.25. For the variant QSWQ, the enrichment ratio turned out to be 33.6. The value for RTWQ was at most 0.25; that for MCWQ was at most 0.25; that for TGWQ was 22.6. For MSWQ the value was 14.5. As for SRES, the enrichment ratio is at most 0.25. The value for PTVM was at most 0.25; that for GKLF was at most 0.25. The value for IMPS was at most 0.25; that for KGLY was at most 0.25. For FVII the value was at most 0.25; for VELP, at most 0.25.

RMVC: the enrichment ratio is at most 0.25. For DREF the value was at most 0.25. For PGRT the value was at most 0.25; for MGWQ, 24.5; for MMWQ, at most 0.25. The value for QLWQ was 11.9; that for NVWQ was at most 0.25; that for MGGG was at most 0.25. For the variant TPWQ, the enrichment ratio is at most 0.25. The value for MIWQ was 24.2; that for MHWQ was at most 0.25; that for MRWQ was at most 0.25. For REHV the value was at most 0.25.

As for INFD, the enrichment ratio was at most 0.25. The value for HGVS was at most 0.25; that for ASCA was 13.5; that for ASIV was 11.4. For ASCP the value was at most 0.25; for ASCV, 18.9. The value for ASQV was 1.45; that for ASCK was 22.8. ASCQ: the enrichment ratio was found to be 4.02.

Consider ASNM, for which the enrichment ratio was 5.71. For ASTW, the enrichment ratio is at most 0.25. The value for ASIS was 7.49; that for KSCK was at most 0.25. Turning to ASIE, the enrichment ratio came to 0.421. As for DLCQ, the enrichment ratio was at most 0.25. The value for APTW was at most 0.25. For NWDH the value was at most 0.25; for QMYQ, 7.96. In the case of QHMS, the enrichment ratio was at most 0.25. For ASTV the value was 12.1; for ASGG, 4.75; for YTIN, at most 0.25. For AHTV the value was at most 0.25; for ASFG, 1.66.

Turning to VRTV, the enrichment ratio was at most 0.25. For AITV the value was 6.12; for ATIN, 11.9. For ASCG the value was 18.9.

For ASDV, the enrichment ratio was at most 0.25. The value for ADIN was at most 0.25; that for ANTV was 16.3. For HSQP the value was at most 0.25; for RWHM, at most 0.25; for HETV, 4.78. RMYW: the enrichment ratio was at most 0.25. The value for EHNH was at most 0.25; that for VGEA was at most 0.25. Turning to SAAE, the enrichment ratio is at most 0.25. The value for RITI was at most 0.25; that for GKRA was at most 0.25; that for ASNK was at most 0.25. For KSIA the value was at most 0.25; for ASVN, 7.54; for ASIN, 12. For ASIM the value was 14.6; for ASIR, 0.563; for TSIA, 2.99. Take ASCM: the enrichment ratio was determined as 11.6. For KSIN the value was at most 0.25. Consider ASIA, for which the enrichment ratio worked out at 13.9. The value for VRCM was at most 0.25.

Regarding PHTE, the enrichment ratio was at most 0.25. For IMWY the value was at most 0.25; for TLSA, 7.98.
